About 83,000 compounds went through this panel and 20% of them were active in at least one assay; those are over-represented in the sample as a whole.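 Growth was measured after 48 h exposure to one concentration of compound in 96-well plates. Values under 10 count as active.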 Calls of active or inactive are those of the source.

26 molecules from PubChem BioAssay (NCI) can be followed below.

The experiment has as its system OVCAR-3 ovarian. Put plainly: NCI-60 one-dose screen, 48 h (100 = growth as untreated, 0 = no growth, -100 = all killed). The conditions noted are these: 10 µM unless noted.
Turning to `O=S(=O)(NCCNc1nccc(-n2cnc3ccccc32)n1)c1ccc(C(F)(F)F)cc1`, the growth was 72.9% (inactive).
In the case of `CC(C)(C)c1ccc(C(=O)Nc2sc3c(c2C(N)=O)CC/C(=N\O)C3)cc1`, the growth was 12.6% (inactive).
Turning to `CC(=O)c1nnn(-c2c(C(=O)n3nc(C)cc3C)sc(=S)n2-c2ccccc2)c1C`, the growth is 115% (inactive).
With `CNC(=O)c1c(NC(=O)c2ccccc2C(F)(F)F)sc2c1CCC(=O)C2`, the growth was 11.2% (inactive).
Then `O=C(NNc1nc2cc(F)c(F)cc2n2cccc12)c1cnccn1`, with 35.6% (inactive).
Turning to `COc1cc(Nc2c(C#N)cnn3cc(-c4cnn(CC(C)(C)O)c4)cc23)ccc1Cl`, the growth was 57.6% (inactive).
In the case of `CCCCCCCn1cc2c(N[C@H](C)c3ccccc3)ncnc2n1` it was 103% (inactive).
Turning to `O=C(Cn1cc(-c2ccccc2)nn1)Nc1nc(-c2ccc(Cl)cc2)cs1`, the growth is 123% (inactive).
In the case of `CCOC(=O)C(=O)CC(=O)N1C(=S)NC(=O)C1CC(C)C` (stereo unspecified), the growth was 112% (inactive).
Then `O=C1Nc2ccccc2/C1=C/c1ccc(CO)n1-c1ccc(Cl)cc1`, with 31.7% (inactive); and `CCO/C=N/C1=C(C#N)C(c2ccc(OC)cc2)c2sc3c(CC)cccc3c2O1` (stereo unspecified), with -28.8% (active); and `O=C1[C@@H]2Cc3c([nH]c4ccccc34)[C@H](c3c(Cl)cccc3Cl)N2C(=O)CN1C1CCN(CC2CCCCC2)CC1`, with 20.3% (inactive).
Regarding `Cc1nn(-c2ccccc2)c2ncnc(N/N=C/c3cccc(O)c3)c12`, the growth was 41.5% (inactive).
Turning to `CS(=O)(=O)Nc1cc(-c2ccc3ncc(C#N)c(NCc4cccc(F)c4)c3c2)cnc1Cl`, the growth was 2.49% (active).
In the case of `Cc1ccc(-n2cc(/C=C/C(=O)c3ccc(O)cc3)c(-c3ccc(S(C)(=O)=O)cc3)n2)cc1` it was 22.7% (inactive); in that of `CC1(C)NCCC[C@]2(C)[C@H]3C/C(=N\O)C4[C@@H]5C[C@@](C)(CO)CC[C@]5(C)CC[C@@]4(C)[C@]3(C)CC[C@@H]12` (stereo partly specified), 109% (inactive); in that of `C#CCNC1CCC(c2csc(C#C)n2)=C1C` (stereo unspecified), -21.9% (active).
In the case of `NS(=O)(=O)c1ccc(Nc2nc(Nc3ccccc3)nc3nnc(SCC(=O)NC4CCCCC4)n23)cc1` it was 119% (inactive); in that of `O=C(CNc1nc(-c2cccc([N+](=O)[O-])c2)cs1)Nc1cccc([N+](=O)[O-])c1`, 5.33% (active).
Regarding `O=C(CSc1nc2ccccc2c(=O)n1-c1ccc(Cl)cc1)N/N=C/c1ccc(N2CCCCC2)cc1`, the growth was 32.8% (inactive).
Then `O=C(c1ccc(Cl)cc1)C1[C@H](c2ccc(Cl)cc2)[C@@H](c2ccccc2)NC12C(=O)Nc1ccccc12` (stereo partly specified), with 47.7% (inactive); and `CC(=O)c1ccc(Nc2nc(SCC(C)C)nc(-c3ccc(F)cc3)c2C#N)cc1`, with 115% (inactive).
Take `Fc1ccc(-c2cc3nc(C(Cl)Cl)nc(-c4ccc(F)cc4)n3n2)cc1`: the growth is -31.7% (active).
In the case of `CNc1ncc2cc(-c3ccc(-c4ncccc4F)cc3Cl)c(=O)n(CC3OCC(N)CO3)c2n1` (stereo unspecified) it was 90.7% (inactive); in that of `C#C[C@]1(O)CC[C@H]2[C@@H]3CC=C4c5sc(-c6ccc7c(c6)OCO7)nc5CC[C@]4(C)[C@H]3CC[C@@]21C`, -13.2% (active).
For `C=CCn1c(SCC(=O)Nc2ccc(C(=O)/C=C/c3ccc(C)cc3)cc2)nnc1-c1c[nH]c2ccccc12`, the growth is 99.4% (inactive).
